Assay results published in the supplement of paper PMC3334620.
Over roughly 33,000 sequences, “E-score (-0.5 to 0.5)” has its median near -0.043; the highest 2% begin near 0.37. For the sample, the highest values were picked, then their nearest neighbours and some sequences at random.

Target: T1, Upc2 (UniProt Q12151)
T1 sequence: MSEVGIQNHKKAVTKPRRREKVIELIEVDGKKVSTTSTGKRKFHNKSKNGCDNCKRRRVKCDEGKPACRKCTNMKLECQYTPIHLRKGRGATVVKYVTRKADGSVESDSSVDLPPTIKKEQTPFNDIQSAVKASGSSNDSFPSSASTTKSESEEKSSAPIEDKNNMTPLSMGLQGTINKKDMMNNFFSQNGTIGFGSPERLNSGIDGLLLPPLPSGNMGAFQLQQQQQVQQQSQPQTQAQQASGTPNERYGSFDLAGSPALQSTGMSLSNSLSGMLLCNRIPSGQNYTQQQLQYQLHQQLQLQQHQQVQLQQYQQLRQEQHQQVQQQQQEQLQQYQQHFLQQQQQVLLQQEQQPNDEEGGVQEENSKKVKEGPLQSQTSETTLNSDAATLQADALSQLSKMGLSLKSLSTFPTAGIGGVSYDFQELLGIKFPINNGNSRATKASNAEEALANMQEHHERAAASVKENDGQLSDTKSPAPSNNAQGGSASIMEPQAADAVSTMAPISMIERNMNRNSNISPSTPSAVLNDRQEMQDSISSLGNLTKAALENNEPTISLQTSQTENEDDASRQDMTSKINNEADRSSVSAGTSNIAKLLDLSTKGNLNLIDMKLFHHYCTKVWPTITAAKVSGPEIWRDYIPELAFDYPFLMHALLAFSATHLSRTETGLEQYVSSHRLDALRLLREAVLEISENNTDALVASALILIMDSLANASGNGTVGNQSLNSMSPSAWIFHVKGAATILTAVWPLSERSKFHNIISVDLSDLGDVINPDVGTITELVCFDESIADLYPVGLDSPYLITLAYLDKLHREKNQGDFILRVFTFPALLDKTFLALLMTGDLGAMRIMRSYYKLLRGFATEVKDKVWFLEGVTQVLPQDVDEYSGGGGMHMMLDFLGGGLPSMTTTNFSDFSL
Experiment: PBM E-score (8-mer binding enrichment) (E-score (-0.5 to 0.5)); higher = stronger / more preferred TF binding
Conditions: protein concentration: 200 nM; construct: GST-full length
Experimental: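 Universal 'all 10-mer' protein binding microarrays (Agilent AMADID 015681) probed with GST-tagged S. cerevisiae TFs (full-length or DBD) made by in vitro transcription/translation (PURExpress), about 100-200 nM. Bound TF was detected with fluorescent anti-GST. Each ungapped 8-mer (which stands for itself and its reverse complement) is scored by the PBM enrichment score (E-score), a modified Wilcoxon-Mann-Whitney statistic from -0.5 to +0.5, computed with the Universal PBM Analysis Suite. Scale: above 0.35 generally sequence-specific binding.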

Sequence	PBM E-score
TACGACTA	0.437
GAGCACAA	-0.0319
AACGATCC	0.345
CGACTCTC	0.179
CTCGCTCC	0.313
GTGACCGA	0.11
CTGTACGA	0.488
ACGGTGGG	0.134
CTCTCGTC	0.0223
AACTGGTG	-0.163
CCGCTGGA	-0.0874
CTATCAGA	-0.13
ACGAGTGC	0.377
CATATACA	0.05
AACGAACA	0.426
AACTTTCC	-0.281
AGATACGA	0.454
GATCGATC	-0.03
GGTCGTTA	0.358
AAAGGTGG	-0.0797
CTAAATTC	0.0497
ACGAGCTA	0.394
ACTTATTC	-0.0293
AGCTCGTG	0.107
CAGAATTA	-0.0215

Sequence	PBM E-score
ATCGTACG	0.435
CAGTAGTC	0.0468
AACGAATA	0.381
CAACCTCG	0.196
CTGCTACC	-0.161
CATTAGCG	0.197
ACACTGCA	-0.0747
AAAGCGAG	0.217
GTCTCGTA	0.456
CCGGAACC	-0.113
AAGCGTAT	0.33
CAGGAACC	-0.161
AACGCGTT	0.248
CCTTTACG	0.418
GAGGTAGA	-0.0305
GCAAACAC	-0.00637
ACCAGAAT	-0.00733
CTTCCACC	-0.173
AAGCCCAC	-0.0729
ACCCACAC	0.11
GGTTCCCA	-0.0861
AGTATACT	0.242
CCGAACGA	0.384
CATGGGGC	-0.34
TTTCCAAA	-0.0113

Sequence	PBM E-score
CATAAACA	-0.00956
AACGAGCT	0.438
CCTTAACG	0.38
GAGTAACC	0.101
ATGAGTGA	-0.101
CTGTACCA	-0.134
AGTTTAAA	0.11
ATGTACGC	0.187
TGCAACAA	-0.117
CGCATTCA	-0.00072
GGCGTTGA	-0.0389
CGTACATA	0.415
GACGAGGC	0.0687
AAGCGATA	0.205
CACCCTTC	-0.0111
CACGAATA	0.175
CTCGTTGC	0.356
CCTATGCC	-0.13
CAACGAGG	0.278
CCGGTACC	-0.196
GCATCGTA	0.429
GTCGCATA	0.375
CAGCTAGG	-0.352
CGCGTAGA	0.165
AAAATACG	0.346

Sequence	PBM E-score
CGGTCACA	0.0569
AACGACGC	0.442
GGATTGTA	0.107
ACGAACGG	0.387
GAGTATAC	0.315
AAGTATAT	0.104
AAACGATG	0.458
AAAGGAGC	-0.113
AGTCGTCA	-0.167
GAACGAAC	0.441
GCTTAGCA	-0.00347
ATACGTAA	0.334
TGCGTAAA	0.294
ATCCGTAC	0.366
CAGAGATG	-0.222
ATCGATAG	-0.0178
CATACCAG	-0.0446
CCTTACGC	0.193
CGATATGC	0.149
CCACCAGA	-0.0981
CCGCAGCA	-0.267
ACGTTCAT	0.169
ACGAGTCA	0.249
GACTGATC	-0.118
ATCTCGTC	0.123

Sequence	PBM E-score
GGTTGTAC	0.154
GTAGGAAC	0.13
AAACGGCT	0.296
AGCGTATG	0.268
GCGTCGAA	-0.0193
ATATAAGA	0.22
AGTTAAGC	0.00193
ACAATATC	0.125
ACGAGCTG	0.36
ATAACGAT	0.144
CACGATAG	-0.187
GGTGACTA	-0.0935
GGTCGTAC	0.462
TATATCAA	-0.04
CACGAGGA	0.0675
ATTTCTTC	-0.026
CCCTTATC	-0.205
AAGGAATT	-0.215
ATAGTACA	0.149
CACCACCC	-0.124
GAAGAAAC	0.0334
AATACGAC	0.435
AAGAACGT	0.108
CCGAGTGC	-0.0549
CGACTCTA	0.0472

Sequence	PBM E-score
CGAAGTAG	0.00964
CCACCGTA	0.399
ACTAAACC	0.0385
GGCTACTA	-0.0652
GGTACCCA	-0.0644
CAACGATC	0.11
GGCACACA	-0.136
CATCGTTA	0.324
ACTGCAGG	-0.156
GAGAGTAC	0.0133
ATACGACC	0.474
ACTTACTG	-0.00843
GGATGGTA	0.0248
GACGATGC	-0.0158
ATAACGAC	0.159
AGAACGAG	0.42
AAGACTCA	-0.172
TGTCGTAA	0.433
CCACGAAA	-0.0902
GGACGACA	-0.266
GATCTTAA	0.159
AACGAAAC	0.37
AGATAAGA	0.0794
ATAGCGAC	0.17
AGCGTTTA	0.363

Sequence	PBM E-score
AGTTTACA	-0.0264
AAGCTACA	-0.125
GTACGGCA	0.364
GTTCGTTA	0.403
TAACTGAA	-0.0941
ATACGATC	0.465
GGGGGCGA	-0.119
CGGAAGCC	-0.0575
TTATACAA	0.0521
AACGAAGG	0.401
ACACGAGC	0.273
CCGTTCCC	0.385
CAAACGAG	0.484
AACCGGCT	-0.239
ACACGGGG	-0.0346
CCATACAA	-0.09
CCGCACTC	0.195
CAACTTCA	-0.0217
AGCTTTAC	0.192
CGTATGAG	0.415
GAGAGGGA	-0.272
GTATAAAC	0.4
ACTTTATA	0.127
